Measurements from PubChem BioAssay AID624296 (National Center for Advancing Translational Sciences (NCATS), 2012).
In all, about 350,000 compounds went through this assay and about 9,900 (2.8%) were called active. About 15% were inconclusive and are not listed. Calls come from the whole dose curve; as a rule, active = well fitted activation curve with a large enough effect; inconclusive = small, poorly fitted or top-dose-only effect; inactive = no such curve, though single readings can be large or run the other way. This excerpt belongs to a sample that is enriched for actives.

Assay: A quantitative high throughput screen for small molecules that induce DNA re-replication in MCF 10a normal breast cells. For activity, positive = re-replication: % of control where 0% means no effect. Note: nearly all actives have a fitted effect of over 50% in size.
Conditions: MCF 10A DNA re-replication, Hoechst nuclear intensity, 48 h; series mostly up to 46.1 µM; activity, positive = re-replication: at the top concentration
Potency is the fitted concentration of half-maximal effect.

Row | Structure (SMILES) | activity, positive = re-replication | Potency
1 | COc1ccc(C(CNC(=O)c2cc(S(=O)(=O)Nc3cccc(C)c3)ccc2C)N2CCCC2)cc1 (configuration not stated) | 14.7% (inactive) | 
2 | Cc1ccc2c(O)c(Cc3ccccc3)c(=O)[nH]c2n1 | -29.4% (inactive) | 
3 | COCC(=O)N(C)[C@H]1C[C@H]2c3cc(Oc4ccccc4C)ccc3CCN2C(=O)[C@H]1[C@H](C)O | -6.77% (inactive) | 
4 | COc1ccc(Cn2cc(CN3CCS(=O)(=O)N(Cc4ccc(-c5cccc(Cl)c5)cc4)C(C)C3=O)nn2)cc1 (configuration not stated) | 10.9% (inactive) | 
5 | O=C(NCCC1CCCCN1S(=O)(=O)c1cccs1)C(=O)Nc1ccc(F)cc1F (configuration not stated) |  | 11.6 µM (active)
6 | COc1ccc(Nc2cc(C)nc(-n3nc(C)cc3C)n2)cc1 |  | 2.06 µM (active)
7 | NC(=O)NCCCC(=O)O | 2.9% (inactive) | 
8 | CCOC(=O)CCCCCC(=O)Nc1ccc2c(c1)CC(=O)N([C@@H](C)CO)C[C@H](C)[C@@H](CN(C)Cc1ccccc1)O2 | -21.7% (inactive) | 
9 | COC1=NC2=NCCN2C(OC)=N1 | 0.601% (inactive) | 
10 | Cc1ccn2c(=O)c(NC(=O)c3cccc4ccccc34)c(C)nc2c1 | 3.52% (inactive) | 
11 | Cc1ccc2c(CN3CCN(S(=O)(=O)c4ccccc4C(F)(F)F)CC3)cc(=O)oc2c1 | 0.766% (inactive) | 
12 | Fc1ccc2cnc(-c3ccccc3)cc2c1 | -6.69% (inactive) | 
13 | Cc1ccc(S(=O)(=O)Nc2ccc3c(c2)C(=O)N([C@H](C)CO)C[C@@H](C)[C@@H](CN(C)C(=O)Nc2cccc4ccccc24)O3)cc1 | 5.8% (inactive) | 
14 | Cc1ccc(S(=O)(=O)N(C)c2ccc(OCC(=O)OCc3ccc(C#N)cc3)cc2)cc1 | -2.84% (inactive) | 
15 | COc1cc(C(c2c(NC(=O)c3ccco3)sc(C)c2C)N2CCOCC2)cc(OC)c1OC (configuration not stated) | 16.7% (inactive) | 
16 | c1ccc2c(c1)OC1OC2Oc2ccccc21 | -3.33% (inactive) | 
17 | Cc1ccc(NC(=O)C(c2ccccc2)N2CCN(C(=O)c3ccco3)CC2)cc1 (configuration not stated) | -11.4% (inactive) | 
18 | CC(=O)Nc1ccc(NC(=O)CN2CCCC(C)C2)c(Cl)c1 (configuration not stated) | -2.59% (inactive) | 
19 | Cc1ccsc1C(=O)N/N=C/c1ccc([N+](=O)[O-])cc1 | -0.593% (inactive) | 
20 | COc1ccccc1C(CNC(=O)c1ccc(C)c(S(=O)(=O)N2CCCCC2)c1)N(C)C (configuration not stated) | -2.66% (inactive) | 
21 | COc1ccc2c(c1)C(=O)CC(c1ccccc1)O2 (configuration not stated) | 15.4% (inactive) | 

Row | Structure (SMILES) | activity, positive = re-replication | Potency
22 | Cc1noc(C)c1NC(=O)Nc1ccc2c(c1)C(=O)N([C@H](C)CO)C[C@H](C)[C@@H](CN(C)C(=O)Nc1ccc(C(F)(F)F)cc1)O2 | 0.503% (inactive) | 
23 | Cc1csc(=O)n1CC(=O)Nc1ccc(S(C)(=O)=O)cc1 | -17.5% (inactive) | 
24 | Cc1cccn2c(=O)c3cc(C(=O)NC4CCCCC4)sc3nc12 | 1.95% (inactive) | 
25 | COc1cccc(OC)c1C(=O)Nc1sc2c(c1C(N)=O)CCCC2 | 0.648% (inactive) | 
26 | O=C1NC[C@@H](c2ccccc2)OC(=O)[C@H](Cc2ccc(F)cc2)CC/C=C/C[C@H]1CC(=O)N(CCO)Cc1ccccc1 |  | 18.4 µM (active)
27 | Cc1ccc(C(=O)Nc2ccccc2-c2ccccc2)cc1S(=O)(=O)Nc1ccccc1 | -0.658% (inactive) | 
28 | Cc1ccc2nc(N3C(=O)C(O)=C(C(=O)c4ccco4)C3c3cccc(O)c3)sc2c1 (configuration not stated) |  | 23.1 µM (active)
29 | COc1ccccc1C(=O)N(C1=NC(C)CS1)c1ccc(Cl)cc1 (configuration not stated) | -0.302% (inactive) | 
30 | Cc1cc(C(=O)COc2ccc(Br)cc2F)c(C)n1C1CC1 | -1.62% (inactive) | 
31 | CCN(c1ccccc1)S(=O)(=O)c1ccc(OCC(=O)N2CCCC2)cc1 | 2.91% (inactive) | 
32 | Cc1cccc(NC(=O)/C=C/c2ccc3c(c2)OCO3)n1 | -25.9% (inactive) | 
33 | COc1cc(/C=C/C(=O)OCC(=O)NC2CC2)cc(OC)c1OC | -2.1% (inactive) | 
34 | CCc1ccccc1NC(=O)c1ccc2snnc2c1 | 6.7% (inactive) | 
35 | O=C(CNCCC1=CCCCC1)Nc1ccccc1N1CCCCCC1 |  | 20.6 µM (active)
36 | Cc1cccc(C)c1Nc1nnc(SCC(=O)NCCCN2CCCC2=O)s1 | -0.211% (inactive) | 
37 | O=C(O)c1ccc(N/N=C/c2ccc3ncccc3c2)cc1 | -0.921% (inactive) | 
38 | O=Cc1c(N2CCN(c3cccc(Cl)c3)CC2)nc2ccccn2c1=O | 11.1% (inactive) | 
39 | Cc1c(/C=N/N2C(=O)C3C4C=CC(C4)C3C2=O)c2ccccc2n1C (configuration not stated) | 15.9% (inactive) | 
40 | C/C(=N\NC(=S)Nc1ccc(C)cc1)c1cc2ccccc2o1 |  | 13 µM (active)
41 | NC(=O)C1(N2CCCC2)CCN(Cc2ccccc2)CC1 | 0.0869% (inactive) | 
42 | Cc1nn(Cc2ccccc2)c2c1C(c1ccccc1)C(C#N)=C(N)O2 (configuration not stated) | -2.92% (inactive) | 

Row | Structure (SMILES) | activity, positive = re-replication | Potency
43 | Cc1ccc(C(=O)NCCN2CCOCC2)cc1C | -21.7% (inactive) | 
44 | Cc1nn(Cc2ccc(Cl)cc2)c(Cl)c1/C=N/NC(=O)c1cccnc1 | -11% (inactive) | 
45 | CC1=Nn2c(nnc2-c2ccccc2)SC1 | -3.17% (inactive) | 
46 | COc1cccc(C(=O)c2cc3ccc(O)cc3oc2=O)c1 | 11.9% (inactive) | 
47 | CC(=O)OCC1(O)CC23CCC4c5ccoc5CCC4(C)C2CCC1C3 (configuration not stated) | 4.61% (inactive) | 
48 | Cc1ccc(C2CC(=O)NC(SCC(=O)OCc3ccccc3)=C2C#N)o1 (configuration not stated) |  | 20.6 µM (active)
49 | O=C(C1=C[C@H](c2coc3ccccc3c2=O)C[C@H](OCc2ccc(CO)cc2)O1)N1CCOCC1 | 12.5% (inactive) | 
50 | O=C1CSC(=S)N1c1ccc(O)cc1 |  | 16.4 µM (active)
51 | CCN(CC(=O)NCc1ccc(F)cc1)S(=O)(=O)c1ccc(Cl)s1 | -1.33% (inactive) | 
52 | Cc1cc(C(=O)COc2ccccc2Cl)c(C)n1C1CC1 | 13.9% (inactive) | 
53 | CCOC(=O)C1=C(c2ccc(OC)cc2)C(=O)c2ccccc2C1=O |  | 2.91 µM (active)
54 | O=C(C(Cl)Cl)N1CCN(c2ccccn2)CC1 | -1.55% (inactive) | 
55 | O=C(O[C@@H]1[C@H](Cc2ccccc2)NS(=O)(=O)[C@H]2C[C@@H]3C=C[C@]12O3)c1ccccc1Br | -7.18% (inactive) | 
56 | COc1ccc(NS(=O)(=O)c2cc(NC(=O)c3ccc(S(=O)(=O)N(C)C)cc3)ccc2N2CCOCC2)cc1 | 1.21% (inactive) | 
57 | COc1cc(OC)cc(-c2c(C#Cc3ccsc3)c3cc(-c4ccc(OC)cc4F)ccc3n2C)c1 |  | 0.326 µM (active)
58 | Cn1nccc1CNC(=O)c1ccnn1C | 2.28% (inactive) | 
59 | CCCC1=Nc2cc(C(=O)NCc3ccco3)ccc2Sc2ccccc21 |  | 8.2 µM (active)
60 | O=C(NCCSCc1ccccc1)c1ccc(Cl)c(S(=O)(=O)N2CCOCC2)c1 | 4.44% (inactive) | 
61 | COc1cccc(NC(=O)COC(=O)c2ccc3ccccc3n2)c1 | 1.19% (inactive) | 
62 | S=c1[nH]nc(COc2ccccc2)n1-c1ccccc1 | 15.9% (inactive) | 
